These results are taken from the supplement of paper PMC3334620.

In all, about 33,000 sequences were measured (“E-score (-0.5 to 0.5)”: median about -0.015, highest 2% from about 0.3 on). The sample as a whole holds a higher share of the highest values than the screen did.

The target of this assay is T1, Abf1 (UniProt P14164).
T1 sequence: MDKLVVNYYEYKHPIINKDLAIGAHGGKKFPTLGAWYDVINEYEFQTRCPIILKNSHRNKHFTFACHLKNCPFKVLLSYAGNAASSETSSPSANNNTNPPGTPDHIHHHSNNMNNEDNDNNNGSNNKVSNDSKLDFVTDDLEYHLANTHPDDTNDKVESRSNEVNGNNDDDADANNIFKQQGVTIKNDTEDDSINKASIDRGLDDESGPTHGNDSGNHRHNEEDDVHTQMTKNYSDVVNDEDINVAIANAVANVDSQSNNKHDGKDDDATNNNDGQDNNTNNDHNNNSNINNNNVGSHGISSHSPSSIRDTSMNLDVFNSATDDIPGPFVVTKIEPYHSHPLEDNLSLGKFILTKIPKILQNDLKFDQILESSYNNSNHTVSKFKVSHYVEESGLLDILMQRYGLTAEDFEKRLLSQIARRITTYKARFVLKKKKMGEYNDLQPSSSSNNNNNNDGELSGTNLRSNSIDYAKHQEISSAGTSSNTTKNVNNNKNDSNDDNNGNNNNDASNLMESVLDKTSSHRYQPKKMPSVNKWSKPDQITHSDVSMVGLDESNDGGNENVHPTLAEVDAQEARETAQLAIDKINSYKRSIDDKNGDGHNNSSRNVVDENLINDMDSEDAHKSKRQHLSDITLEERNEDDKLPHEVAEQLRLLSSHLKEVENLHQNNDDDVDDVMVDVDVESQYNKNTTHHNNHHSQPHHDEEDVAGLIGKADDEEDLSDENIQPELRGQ
The experiment in a line: PBM E-score (8-mer binding enrichment) (E-score (-0.5 to 0.5)); higher = stronger / more preferred TF binding. Conditions: protein concentration: 200 nM; construct: GST-full length. The method, boiled down: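 GST-tagged yeast TFs (full-length or DNA-binding domain) were made by PURExpress in vitro transcription/translation and applied at about 100-200 nM to universal all-10-mer Agilent arrays. The arrays were made double-stranded by primer extension, on fresh or once-stripped slides. Bound protein was detected with fluorescent anti-GST, and scans were normalised with masliner. Each ungapped eight-base word, pooled with its reverse complement, received an E-score (modified Wilcoxon-Mann-Whitney statistic) from the Universal PBM Analysis Suite.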
In the case of ACTGCACG, the “PBM E-score” value was -0.0217.
Turning to CATATACC, the “PBM E-score” value is -0.0104.
Next, GTGACACA: 0.343; AATTCGGA: 0.029; CATAGAAA: 0.105.
Regarding CACTGTCA, the “PBM E-score” value is 0.234.
In the case of AACTGAGA, the “PBM E-score” value is 0.0232.
Next, TAATGAGA: 0.0631; AATGTCGG: -0.0313.
ATGCCACC: the “PBM E-score” value is -0.148.
For the sequence ATGACAGG, the “PBM E-score” value was -0.0297.
Take ACATTAGA: the “PBM E-score” value was 0.0369.
In the case of CTGATGAA, the “PBM E-score” value is 0.0318.
On to AGGTTATC, for which the “PBM E-score” value is 0.0463.
Turning to GCATACGC, the “PBM E-score” value turned out to be -0.149.
Regarding CATGACAG, the “PBM E-score” value was 0.0583.
Consider TCACGACA, for which the “PBM E-score” value was 0.257.
Consider AGATGATG, for which the “PBM E-score” value was found to be 0.216.
As to AATAACGG, the “PBM E-score” value is 0.126.
Turning to CGTATGAC, the “PBM E-score” value came out at 0.334.
For the sequence AGGCTTAT, the “PBM E-score” value is -0.0827.
On to CACGACCG, for which the “PBM E-score” value was -0.0182.
As for CGGCCTAA, the “PBM E-score” value is -0.0583.
For the sequence AGTATATG, the “PBM E-score” value was 0.0541.
Regarding CGTGACAA, the “PBM E-score” value amounted to 0.375.
Take ACCGGACG: the “PBM E-score” value is -0.0917.
As to TGCGAAAA, the “PBM E-score” value worked out at 0.175.
Next, CCGTCATA: 0.37; CGCCTGTA: -0.234.
Turning to GGCCCGTA, the “PBM E-score” value was found to be 0.0104.
With AATTCGTG, the “PBM E-score” value came out at 0.224.
Turning to AAACGACA, the “PBM E-score” value was 0.321.
AATCACCC: the “PBM E-score” value worked out at 0.195.
With CACGGTTC, the “PBM E-score” value was 0.154.
Regarding CAACTCGC, the “PBM E-score” value was found to be 0.0334.
On to CGTCGTTC, for which the “PBM E-score” value is 0.313.
In the case of ACGGCGAC, the “PBM E-score” value was 0.224.
Consider CGTCATTA, for which the “PBM E-score” value was 0.327.
On to TCACGCCA, for which the “PBM E-score” value is 0.113.
Consider CCTTGGTC, for which the “PBM E-score” value was -0.302.
In the case of AACGATCA it was 0.24; in that of CCGAACCG, -0.0651; in that of GAGTATCC, 0.0845.
Consider ACTATCAT, for which the “PBM E-score” value was 0.184.
In the case of CCTGATCA, the “PBM E-score” value is 0.112.
Next, ACGTACAG: -0.0233; CTTACGGC: -0.0264; CCATACGG: 0.281.
In the case of CGAAGGCA, the “PBM E-score” value was -0.148.
With CGTCATCA, the “PBM E-score” value turned out to be 0.349.
In the case of CGTGATAC it was 0.23; in that of AATGACAA, 0.397.
As to CTTACGAC, the “PBM E-score” value is 0.103.
Next, AGTGCGAA: -0.196; ACGACAAA: 0.369; TGACGACA: 0.361.
Turning to GCGTACCA, the “PBM E-score” value was -0.0406.
With CTCACCAC, the “PBM E-score” value was found to be -0.0754.
In the case of ATTTAGCA, the “PBM E-score” value is 0.193.
As to CATTGCCG, the “PBM E-score” value was 0.0936.
On to AGACGGCT, for which the “PBM E-score” value is -0.0258.
Consider GTAGTGAA, for which the “PBM E-score” value is 0.0467.
Turning to GGATATAC, the “PBM E-score” value is -0.053.
With ACGAACGT, the “PBM E-score” value stood at 0.289.
In the case of CAGAGTTC it was -0.228.
On to CTCCCCAC, for which the “PBM E-score” value amounted to -0.0818.
In the case of GGTACGGA it was 0.13; in that of ACGTAAAA, 0.317; in that of ACGACCAA, 0.182.
Take GACAGACA: the “PBM E-score” value was 0.119.
With ACAGGTAC, the “PBM E-score” value was -0.146.
Consider GTAATAAC, for which the “PBM E-score” value amounted to 0.124.
With AATACGAC, the “PBM E-score” value worked out at 0.278.
Take CCAGAGGG: the “PBM E-score” value was -0.267.
Next, CTTAGCGC: 0.117.
For ATCATAAG, the “PBM E-score” value is 0.105.
As for ATATCAGC, the “PBM E-score” value worked out at 0.00929.
In the case of CCACGATC, the “PBM E-score” value was 0.335.
Next, CCATACGA: 0.283; TAGACGAA: 0.338; ATTTATGA: 0.229.
Next, ATACAACA: 0.0798; GCGTACGC: -0.158.
Next, ACTTCGTG: 0.0796.
With TTCATCAA, the “PBM E-score” value was 0.041.
As for CTAAATCC, the “PBM E-score” value was 0.0568.
AAGATGAC: the “PBM E-score” value is 0.313.
For the sequence CTGCCGAC, the “PBM E-score” value is -0.121.
As for AGTACCGG, the “PBM E-score” value came to -0.202.
Next, AGACCGAC: -0.00992; ATCATTTC: 0.312; ATTATCAG: 0.0821.
Take AAACGACT: the “PBM E-score” value amounted to 0.152.
Regarding GCCATGAA, the “PBM E-score” value turned out to be -0.0667.
